# Test results taken from the supplement of paper PMC11732987, “Enantioselective OTUD7B fragment discovery through chemoproteomics screening and high-throughput optimisation” (Communications Chemistry, 2025).
# Values without a mark were called inactive.
# Tests used:
# Experiment in all cases: log2 ratio of Biotin-Ahx-Ub-VS probe labelling (fragment/DMSO); higher = less target engagement (more negative = stronger competition), active = hit call of the paper (q ≤ 0.05, log2 ratio ≤ -1)
# Conditions in all cases: compound concentration: 200 uM; treatment time: 3 h
# OTUD6B = molecular target: T1, OTUD6B (UniProt Q8N6M0)
# T1 sequence (whole entry): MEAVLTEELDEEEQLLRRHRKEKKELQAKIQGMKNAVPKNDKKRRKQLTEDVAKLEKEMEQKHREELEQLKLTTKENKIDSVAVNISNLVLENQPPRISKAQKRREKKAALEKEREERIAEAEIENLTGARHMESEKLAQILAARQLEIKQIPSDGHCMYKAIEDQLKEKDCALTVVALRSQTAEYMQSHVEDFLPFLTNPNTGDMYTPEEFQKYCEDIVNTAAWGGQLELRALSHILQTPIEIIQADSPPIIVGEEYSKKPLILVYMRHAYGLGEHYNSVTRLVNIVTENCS
# Outline: (§1)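 Using Biotin-Ahx-Ub-VS at 0.5 µM final for 1 h, DUBs were labelled in HEK293T lysate (495 µg per sample) that had first been treated in triplicate with fragment at 200 µM or vehicle for 3 h. NeutrAvidin enrichment, LysC and trypsin digestion and diaPASEF LC-MS/MS followed. Spectronaut label-free quantities were global-median-normalised. Values are average log2 fragment/vehicle ratios by unpaired t-test, using proteins with ≥2 unique peptides.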
# OTUD7B = molecular target: T2, OTUD7B (UniProt Q6GQQ9)
# T2 sequence (whole entry): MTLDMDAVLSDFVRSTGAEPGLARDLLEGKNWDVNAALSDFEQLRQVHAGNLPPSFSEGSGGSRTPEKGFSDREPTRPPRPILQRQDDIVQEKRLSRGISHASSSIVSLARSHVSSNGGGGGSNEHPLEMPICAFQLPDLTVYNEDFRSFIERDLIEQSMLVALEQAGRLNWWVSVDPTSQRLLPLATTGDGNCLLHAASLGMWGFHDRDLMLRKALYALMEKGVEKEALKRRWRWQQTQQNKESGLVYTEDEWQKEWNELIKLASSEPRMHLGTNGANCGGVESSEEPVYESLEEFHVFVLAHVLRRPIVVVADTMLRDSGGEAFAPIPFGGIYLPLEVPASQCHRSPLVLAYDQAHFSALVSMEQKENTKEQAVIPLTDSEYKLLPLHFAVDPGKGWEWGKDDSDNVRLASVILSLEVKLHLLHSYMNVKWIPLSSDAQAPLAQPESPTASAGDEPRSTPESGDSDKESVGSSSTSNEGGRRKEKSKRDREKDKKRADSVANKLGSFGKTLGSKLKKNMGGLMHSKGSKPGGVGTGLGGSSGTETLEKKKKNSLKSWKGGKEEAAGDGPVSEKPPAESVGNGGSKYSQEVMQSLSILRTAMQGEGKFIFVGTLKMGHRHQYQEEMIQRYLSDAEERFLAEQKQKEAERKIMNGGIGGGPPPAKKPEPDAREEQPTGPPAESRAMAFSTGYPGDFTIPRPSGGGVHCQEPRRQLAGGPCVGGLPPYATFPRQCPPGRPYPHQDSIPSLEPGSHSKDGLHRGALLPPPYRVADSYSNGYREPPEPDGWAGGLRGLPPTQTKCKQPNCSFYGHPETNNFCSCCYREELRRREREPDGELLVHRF
# Outline: as §1
# PRPF8 = PRPF8 (UniProt Q6P2Q9)
# Outline: as §1
# PSMD7 = molecular target: T3, PSMD7 (UniProt P51665)
# T3 sequence (whole entry): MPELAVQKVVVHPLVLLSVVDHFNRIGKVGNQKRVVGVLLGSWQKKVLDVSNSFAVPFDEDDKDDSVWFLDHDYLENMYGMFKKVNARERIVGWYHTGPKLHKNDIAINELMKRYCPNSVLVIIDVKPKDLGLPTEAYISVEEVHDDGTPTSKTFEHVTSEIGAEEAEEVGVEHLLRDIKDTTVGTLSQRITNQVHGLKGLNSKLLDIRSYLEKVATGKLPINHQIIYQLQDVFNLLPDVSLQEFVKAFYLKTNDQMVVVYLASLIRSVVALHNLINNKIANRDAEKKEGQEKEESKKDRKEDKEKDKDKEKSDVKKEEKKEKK
# Outline: as §1
# UCHL1 = UCHL1 (UniProt P09936)
# Outline: as §1
# UCHL3 = molecular target: T4, UCHL3 (UniProt P15374)
# T4 sequence (whole entry): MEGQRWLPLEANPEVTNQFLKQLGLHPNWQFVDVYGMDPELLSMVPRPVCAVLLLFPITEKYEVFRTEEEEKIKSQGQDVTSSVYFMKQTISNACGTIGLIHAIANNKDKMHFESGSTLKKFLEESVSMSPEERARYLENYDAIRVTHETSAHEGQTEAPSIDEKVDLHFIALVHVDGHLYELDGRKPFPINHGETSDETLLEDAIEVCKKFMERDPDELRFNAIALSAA
# Outline: as §1
# UCHL5 = molecular target: T5, UCHL5 (UniProt Q9Y5K5)
# T5 sequence (whole entry): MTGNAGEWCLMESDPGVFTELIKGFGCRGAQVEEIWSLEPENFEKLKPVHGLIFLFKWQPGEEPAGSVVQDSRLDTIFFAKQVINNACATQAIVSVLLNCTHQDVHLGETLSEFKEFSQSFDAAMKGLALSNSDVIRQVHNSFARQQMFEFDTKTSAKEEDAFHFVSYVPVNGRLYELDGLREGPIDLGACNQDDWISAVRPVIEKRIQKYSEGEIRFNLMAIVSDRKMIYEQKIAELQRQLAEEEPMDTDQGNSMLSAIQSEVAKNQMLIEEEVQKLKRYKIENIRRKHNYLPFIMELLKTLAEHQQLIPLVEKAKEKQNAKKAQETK
# Outline: as §1
# USP10 = USP10 (UniProt Q14694)
# Outline: as §1
# USP15 = molecular target: T6, USP15 (UniProt Q9Y4E8)
# T6 sequence (whole entry): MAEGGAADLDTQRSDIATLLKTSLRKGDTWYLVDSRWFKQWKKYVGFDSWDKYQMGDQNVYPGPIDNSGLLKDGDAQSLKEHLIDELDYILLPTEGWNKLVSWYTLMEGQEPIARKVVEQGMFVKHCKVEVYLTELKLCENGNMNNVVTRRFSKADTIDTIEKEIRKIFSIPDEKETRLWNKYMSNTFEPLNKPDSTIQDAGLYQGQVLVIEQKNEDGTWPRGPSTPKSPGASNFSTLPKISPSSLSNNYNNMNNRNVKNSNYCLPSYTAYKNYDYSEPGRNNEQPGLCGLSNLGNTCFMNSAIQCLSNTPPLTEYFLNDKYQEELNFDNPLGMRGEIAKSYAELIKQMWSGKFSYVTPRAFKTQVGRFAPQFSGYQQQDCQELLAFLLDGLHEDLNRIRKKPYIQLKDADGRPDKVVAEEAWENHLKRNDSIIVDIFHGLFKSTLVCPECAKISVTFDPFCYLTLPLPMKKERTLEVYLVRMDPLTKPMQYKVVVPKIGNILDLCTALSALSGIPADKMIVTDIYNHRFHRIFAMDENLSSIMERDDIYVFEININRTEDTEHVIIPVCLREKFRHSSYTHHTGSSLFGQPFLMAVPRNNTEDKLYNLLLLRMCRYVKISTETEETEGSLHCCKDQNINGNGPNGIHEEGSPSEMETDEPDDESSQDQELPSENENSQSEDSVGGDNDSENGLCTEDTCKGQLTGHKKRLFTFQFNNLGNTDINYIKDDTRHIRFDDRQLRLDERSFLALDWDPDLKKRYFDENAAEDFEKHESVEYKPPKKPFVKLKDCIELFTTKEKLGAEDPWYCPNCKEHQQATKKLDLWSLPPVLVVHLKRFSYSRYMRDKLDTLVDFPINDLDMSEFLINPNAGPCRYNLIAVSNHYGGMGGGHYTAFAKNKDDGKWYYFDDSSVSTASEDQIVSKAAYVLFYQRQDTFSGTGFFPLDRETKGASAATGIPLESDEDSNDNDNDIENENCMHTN
# Outline: as §1
# USP16 = USP16 (UniProt Q9Y5T5)
# Outline: as §1
# Sequence of USP16 (Q9Y5T5 whole entry, looked up): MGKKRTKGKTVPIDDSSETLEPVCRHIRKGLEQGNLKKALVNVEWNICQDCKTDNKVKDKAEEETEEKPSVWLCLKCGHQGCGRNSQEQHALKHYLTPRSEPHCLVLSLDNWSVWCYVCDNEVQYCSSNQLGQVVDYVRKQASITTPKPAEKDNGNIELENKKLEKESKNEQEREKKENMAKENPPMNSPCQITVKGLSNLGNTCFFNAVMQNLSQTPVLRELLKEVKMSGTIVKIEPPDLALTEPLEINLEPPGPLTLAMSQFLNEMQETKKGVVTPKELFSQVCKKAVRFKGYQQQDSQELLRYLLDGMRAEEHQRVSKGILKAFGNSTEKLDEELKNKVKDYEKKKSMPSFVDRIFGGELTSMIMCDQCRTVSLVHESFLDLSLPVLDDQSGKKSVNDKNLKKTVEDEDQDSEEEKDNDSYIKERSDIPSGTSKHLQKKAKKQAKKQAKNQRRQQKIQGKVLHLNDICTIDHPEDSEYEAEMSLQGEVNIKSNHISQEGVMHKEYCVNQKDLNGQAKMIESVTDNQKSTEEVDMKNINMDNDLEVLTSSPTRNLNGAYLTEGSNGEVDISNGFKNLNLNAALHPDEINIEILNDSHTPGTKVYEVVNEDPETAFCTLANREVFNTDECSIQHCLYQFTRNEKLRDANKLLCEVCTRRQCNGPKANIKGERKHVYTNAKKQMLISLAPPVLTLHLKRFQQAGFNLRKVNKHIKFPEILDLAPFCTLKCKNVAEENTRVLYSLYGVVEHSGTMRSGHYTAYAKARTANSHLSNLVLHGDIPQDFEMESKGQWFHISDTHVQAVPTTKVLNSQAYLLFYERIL
# Sequence of USP10 (Q14694 whole entry): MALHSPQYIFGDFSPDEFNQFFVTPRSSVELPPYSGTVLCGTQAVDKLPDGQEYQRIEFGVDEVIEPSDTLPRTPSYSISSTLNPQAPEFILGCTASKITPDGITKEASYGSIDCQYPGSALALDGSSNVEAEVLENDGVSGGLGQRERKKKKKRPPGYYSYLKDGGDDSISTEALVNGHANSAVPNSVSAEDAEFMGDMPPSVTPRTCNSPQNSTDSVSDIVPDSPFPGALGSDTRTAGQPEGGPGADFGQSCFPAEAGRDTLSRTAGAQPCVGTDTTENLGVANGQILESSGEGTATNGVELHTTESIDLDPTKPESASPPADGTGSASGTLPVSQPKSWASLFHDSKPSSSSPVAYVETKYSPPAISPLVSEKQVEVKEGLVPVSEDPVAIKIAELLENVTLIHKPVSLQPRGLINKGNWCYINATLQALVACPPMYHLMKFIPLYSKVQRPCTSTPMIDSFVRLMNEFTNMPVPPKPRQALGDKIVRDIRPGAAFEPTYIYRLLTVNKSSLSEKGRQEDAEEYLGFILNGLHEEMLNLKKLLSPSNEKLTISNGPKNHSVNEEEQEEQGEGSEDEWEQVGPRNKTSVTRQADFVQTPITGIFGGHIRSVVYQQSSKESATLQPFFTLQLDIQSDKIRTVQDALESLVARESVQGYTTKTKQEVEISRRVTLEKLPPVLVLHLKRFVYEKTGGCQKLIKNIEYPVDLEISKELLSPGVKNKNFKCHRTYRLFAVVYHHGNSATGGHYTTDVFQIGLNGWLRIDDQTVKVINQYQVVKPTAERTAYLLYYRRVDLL
# Sequence of UCHL1 (P09936 whole entry, looked up): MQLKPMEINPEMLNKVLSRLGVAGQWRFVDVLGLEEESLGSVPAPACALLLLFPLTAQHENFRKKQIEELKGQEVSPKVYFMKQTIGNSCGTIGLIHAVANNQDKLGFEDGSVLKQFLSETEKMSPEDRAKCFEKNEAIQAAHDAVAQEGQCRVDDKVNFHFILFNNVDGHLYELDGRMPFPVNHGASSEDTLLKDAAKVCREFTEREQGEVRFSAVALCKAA
smiles,measurement,setting,value
O=C(CCl)N(C1CCCC1)C1CCS(=O)(=O)C1 (stereo not given),log2 ratio of Biotin-Ahx-Ub-VS probe labelling,OTUD6B,-0.0743
same,log2 ratio of Biotin-Ahx-Ub-VS probe labelling,OTUD7B,-0.147
same,log2 ratio of Biotin-Ahx-Ub-VS probe labelling,PRPF8,0.17
same,log2 ratio of Biotin-Ahx-Ub-VS probe labelling,PSMD7,0.00755
same,log2 ratio of Biotin-Ahx-Ub-VS probe labelling,UCHL1,-1.47 (active)
same,log2 ratio of Biotin-Ahx-Ub-VS probe labelling,UCHL3,0.248
same,log2 ratio of Biotin-Ahx-Ub-VS probe labelling,UCHL5,-0.176
same,log2 ratio of Biotin-Ahx-Ub-VS probe labelling,USP10,-0.0694
same,log2 ratio of Biotin-Ahx-Ub-VS probe labelling,USP15,-0.235
same,log2 ratio of Biotin-Ahx-Ub-VS probe labelling,USP16,-0.121
